Assay results reported in PubChem BioAssay (NCI).
The panel holds about 83,000 compounds, 20% with a hit somewhere; the sample as a whole holds those more often.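 For each line, cells grew in 96-well plates with the test compound present at a single concentration for 48 hours.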 A number with no mark means an inactive call. Activity calls are given as the source filed them. How the source made its calls: active means growth percent below 10; inactive means the rest.

Columns and labels:
Experiment in all cases: NCI-60 one-dose screen, 48 h (100 = growth as untreated, 0 = no growth, -100 = all killed)
Settings in all cases: 10 µM unless noted
[1] = tested on: NCI-H23 lung
[2] = tested on: NCI-H226 lung
[3] = tested on: NCI-H322M lung
[4] = tested on: HOP-62 NSCLC
[5] = tested on: NCI-H460 lung
[6] = tested on: HOP-92 NSCLC
[7] = tested on: NCI-H522 lung
[8] = tested on: A549/ATCC NSCLC
[9] = tested on: 786-0 renal
[10] = tested on: COLO 205 colon

| Structure (SMILES) | growth [1] | growth [2] | growth [3] | growth [4] | growth [5] | growth [6] | growth [7] | growth [8] | growth [9] | growth [10] |
| --- | --- | --- | --- | --- | --- | --- | --- | --- | --- | --- |
| COc1cc(C2CC(=O)Nc3c2c(C)nn3-c2nc3ccccc3[nH]2)c(OC)c2c1OCO2 (stereo not drawn) | 86.9% | 84.8% | 86.9% | 75.8% | 66.7% | 85% | 71.2% | 52.4% | 78.6% | 91.9% |
| O=C1/C(=C/c2ccc(Br)cc2)C=C(c2ccccc2)N1CCc1ccccc1 | 40% | -1.06% (active) | 54.3% | -56.9% (active) | 25.6% | -13.9% (active) | 31.2% | 8.19% (active) | -8.73% (active) | 30.4% |
| COc1cc(C(=O)/C=C/c2c(C(F)(F)F)nc3sccn23)cc(OC)c1OC | 1.76% (active) | 29.1% | 13.8% | 4.69% (active) | -72.1% (active) | 40.1% | -63.1% (active) | 11.3% | 3.07% (active) | -76.7% (active) |
| CCN1CCN(c2cc(C)nc(NCc3cc(Nc4ccnc5cc(Cl)ccc45)ccc3F)n2)CC1 | 56% | 83.7% | 90.2% | 52.3% | 61.8% | 62.9% | 106% | 74.6% | 85% | -86.2% (active) |
| O=c1cc(-c2ccc(Cl)cc2)[nH]c2ccccc12 | 83.2% | 87% | 92.3% | 79.3% | 90.8% | 73.3% | 80.9% | 91.2% | 82.4% | 99.7% |
| Cc1nc2ccccc2c(/C=C/c2ccc(Cl)cc2)c1C(=O)/C=C/c1ccc(F)cc1 | 17.3% | -8.4% (active) | 51.8% | 3.74% (active) | -66.9% (active) | 66.3% | 1.17% (active) | 74.6% | -24.7% (active) | 13.9% |
| Cc1nn(-c2ccccc2)c(Cl)c1/C=C(/NC(=O)c1ccccc1)c1nc2ccccc2[nH]1 | 106% | 108% | 90.3% | 99% | 109% | 82.6% | 86.6% | 90% | 90.2% | 83.6% |
| COc1ccc(C2CC(c3cccc(OC)c3)=NN2C(=O)c2cc(OC)c(OC)c(OC)c2)cc1 (stereo not drawn) | 30.6% | 79.9% | 45.1% | 39.9% | 11.4% | 35.9% | 2.3% (active) | 32.5% | 21.6% | -1.64% (active) |
| O=S(=O)(Nc1cccc(Cl)c1)c1ccc(-c2cnc(C3CC3)o2)cc1 | 29.3% | 40.9% | 48.1% | 31.9% | 16.5% | 20.5% | -1.89% (active) | 38.4% | 28.4% | 0.342% (active) |
| C=CCn1c(C)nc2cc(Nc3nc(Cl)nc4ccccc34)ccc21 | 97.9% | 90.1% | 109% | 108% | 99.2% | 91.9% | 97.4% | 81.4% | 87.8% | 126% |
| CNc1ccc(NC)c2c1C(=O)c1ccccc1C2=O | 70.1% | 79.1% | 84% | 87% | 91% | 78.3% | 97.1% | 100% | 92.1% | 108% |
| CCOC(CN=Cc1cc(C)c2[nH]c3ccccc3c2c1C)OCC | 97.7% | 6.9% (active) | 113% | 102% | 83.1% | 115% | 113% | 102% | 93.2% | 107% |
| NC(=O)c1ccc[n+]([C@@H]2O[C@H](COP(=O)([O-])OP(=O)(O)OC[C@H]3O[C@@H](n4cnc5c(N)ncnc54)[C@H](O)[C@@H]3O)[C@@H](O)[C@H]2O)c1 | 103% | 117% | 113% | 108% | 104% | 111% | 105% |  | 103% | 113% |
| CCc1c2c(nc3ccc(OC(=O)NCc4ccc(B5OC(C)(C)C(C)(C)O5)cc4)cc13)-c1cc3c(c(=O)n1C2)COC(=O)[C@]3(O)CC | -28.3% (active) | -65.4% (active) | 5.73% (active) | -5.68% (active) | -16.7% (active) | 8.05% (active) | -23.2% (active) | 4.61% (active) | 6.78% (active) | 7.58% (active) |
| Cc1ccc(S(=O)(=O)N/N=C\c2cc(Cl)ccc2O)cc1 | 96.8% | 96.4% | 114% | 105% | 93.7% | 72.9% | 80.3% | 82% | 74.5% | 96.9% |
| O=C1CC(N2C(=O)/C(=C/C(Cl)=C\c3ccc([N+](=O)[O-])cc3)SC2=S)C(=O)N1c1ccc(O)cc1 (stereo not drawn) | -41.7% (active) | -64% (active) | 12.2% | 5.91% (active) | 0.922% (active) | -6.73% (active) | -24.1% (active) | 15.6% | -3.2% (active) | -42.9% (active) |
| COc1ccc(OC)c2c1[nH]c(=O)c1c3ncccc3cn21 | 34.4% | 32.2% | 48.5% | 31.7% | -3.99% (active) | 57.4% | 29.7% | 13.5% | 34.7% | 22.8% |
| O=C(NCCCNc1cc(-c2cn(-c3ccccc3)nc2-c2cccc(O)c2)ccn1)c1cccc(O)c1 | 67.3% | 86.6% | 111% | 85.3% | 69.6% | 57.2% | 53% | 53.4% | 63.8% | 80.2% |
| NC(=N\N=C/c1cccc([N+](=O)[O-])c1)/C(N)=N\N=C/c1cccc([N+](=O)[O-])c1 | 78.4% | 64% | 110% | 10.6% | -21.5% (active) | 73.9% | 66.9% | 15.6% | 109% | 19.4% |
| COc1cc(CCC[P+](c2ccccc2)(c2ccccc2)c2ccccc2)cc2c1OCO2 | 19.1% | 55.5% | 79.4% | 92.3% | 37.9% | 25.3% | 13.2% | 73.2% | 63.9% | 3.37% (active) |
| CCc1ccccc1-n1c(-c2ccc(Cl)cc2)cc(-c2ccc(OC)cc2)c(C#N)c1=O | 102% | 108% | 126% | 103% | 99.7% | 63.5% | 84.8% | 103% | 92% | 117% |
| O=C(CSc1nccc(Nc2ccc(S(=O)(=O)Nc3nccs3)cc2)n1)c1ccc(F)cc1 | 97.6% | 102% | 106% | 106% | 106% | 106% | 88.6% |  | 103% | 108% |
| COC(=O)/C=C1\S/C(=N\NS(=O)(=O)c2ccc(C)cc2)N(c2ccccc2)C1=O | 102% | 97.8% | 99.6% | 99.4% | 104% | 91.4% | 91.9% | 98.6% | 108% | 121% |
| CC1=C([Se]CC(OC(=O)CC[Se]c2ccccc2)C(=O)NCCCCCC(=O)OCc2ccccc2)C(=O)c2ccccc2C1=O (stereo not drawn) | 10% | 46% | 2.53% (active) | -15.1% (active) | 21.6% | -5.98% (active) | 52.7% | 11.9% | 58.2% | 105% |
| COc1cccc(-c2nn(-c3ccccc3)cc2-c2ccnc(NCCCNC(=O)c3ccccc3)c2)c1 | 51.3% | 61.4% | 95.2% | 53.6% | 51.7% | 41.5% | 38.3% | 30.7% | 40.2% | 35.2% |
| N#Cc1c(N)nc(NCCO)nc1-c1ccc(F)cc1 | 96.7% | 77.1% | 102% | 93.3% | 103% | 75.9% | 86.6% | 71.8% | 97.1% | 92.5% |
| COc1cccc(C(=O)NCCNc2cc(-c3cn(-c4ccccc4)nc3-c3cccc(OC)c3)ccn2)c1 | 59.7% | 77.3% | 92.6% | 61% | 57.4% | 46.2% | 35.8% | 43.6% | 50.5% | 59% |
